Results filed as inconclusive are left out. The source made the active and inactive calls. Rule for the calls: active = hit-call score of the fitted dose curve at least 0.9, where 1 is the maximum; inconclusive = response in the unintended direction; inactive = score below 0.9.
These compounds were tested against Estrogen receptor (Homo sapiens) (UniProt P03372) (assay: CCTE_Deisenroth_AIME_384WELL_LUC_Inactive: CCTE's 384-well Estrogen Receptor Transactivation Assay without AIME metabolic competence (ERTA luciferase; metabolism negative), Deisenroth Lab (AID 2284038);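 note: VM7Luc4E2 breast cells given medium preincubated 2 h with S9-free microspheres; hits raise estrogen receptor luciferase signal so potencies reflect agonists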).
Experimental: CCTE_Deisenroth_AIME_384WELL (AIME metabolism assay) is a cell-based, single-readout assay that uses VM7Luc4E2, a human mammary gland/breast cell line, with measurements taken at 24 hour after chemical dosing in a 384-well plate.CCTE_Deisenroth_AIME_384WELL_LUC_Inactive is one of four assay components measured or calculated from the CCTE_Deisenroth_AIME_384WELL assay. It is designed to make measurements of luciferase induction, a form of inducible reporter, as detected with bioluminescence signals by luciferase-coupled ATP quantitation technology.CCTE_Deisenroth_AIME_384WELL_LUC_Inactive is a component of the CCTE_Deisenroth_AIME_384WELL assay that measures the effect of retroftting the VM7Luc ERTA assay with the Alginate Immobolization of Metabolic Enzymes (AIME) metabolism method. AIME is optimized to impart phase I hepatic metabolism using phenobarbital/beta-naphthoflavone induced hepatic S9 from male Sprague Dawley rats. Parent chemicals are incubated for 2 hours in the AIME assay prior to transfer to the VM7Luc ERTA assay plate. […] This endpoint evaluates reporter induction in metabolism negative mode. Using a type of inducible reporter in VM7Luc cells, gain-of-signal activity can be used to understand changes in the reporter gene as they relate to xenobiotic metabolism and the gene ESR1. This assay endpoint, CCTE_Deisenroth_AIME_384WELL_LUC_Inactive, was analyzed in the positive analysis fitting direction relative to 17beta-estradiol as the positive control in the ERTA assay. To generalize the intended target to other relatable targets, this assay endpoint is annotated to the nuclear receptor intended target family, where the subfamily is steroidal.
The AIME procedure consists of a preparative "pre-stamping" step using a barium chloride/poly-L-lysine (PLL) solution followed by "stamping" the lid in alginate-hepatic S9 (metabolism positive) or alginate-water (metabolism negative) to form microspheres. Once stamping is completed, the AIME lids are placed in duplicate microplates (metabolism positive or negative) containing chemical solutions and incubated for two hours to facilitate metabolic reactions. The conditioned medium, containing parent chemical or metabolites, is then transferred to the cell-based VM7Luc Estrogen Receptor Transactivation Assay (ERTA) for 24 hours. A typical experimental design tests a 10-point concentration series (0.002 - 200 uM) for 8 compounds (96-well format)1 or 32 compounds (384-well format)2 in single technical replicate. AIME assay controls include trans-stilbene (bioactivated control) and ethylparaben (bioinactivated control). ERTA assay plate controls include 17-beta estradiol (positive control) and DMSO (solvent control). Experiments typically comprise a minimum of four experimental replicates (n=4).

Estrogen receptor (Homo sapiens), sequence (P03372 whole entry, looked up): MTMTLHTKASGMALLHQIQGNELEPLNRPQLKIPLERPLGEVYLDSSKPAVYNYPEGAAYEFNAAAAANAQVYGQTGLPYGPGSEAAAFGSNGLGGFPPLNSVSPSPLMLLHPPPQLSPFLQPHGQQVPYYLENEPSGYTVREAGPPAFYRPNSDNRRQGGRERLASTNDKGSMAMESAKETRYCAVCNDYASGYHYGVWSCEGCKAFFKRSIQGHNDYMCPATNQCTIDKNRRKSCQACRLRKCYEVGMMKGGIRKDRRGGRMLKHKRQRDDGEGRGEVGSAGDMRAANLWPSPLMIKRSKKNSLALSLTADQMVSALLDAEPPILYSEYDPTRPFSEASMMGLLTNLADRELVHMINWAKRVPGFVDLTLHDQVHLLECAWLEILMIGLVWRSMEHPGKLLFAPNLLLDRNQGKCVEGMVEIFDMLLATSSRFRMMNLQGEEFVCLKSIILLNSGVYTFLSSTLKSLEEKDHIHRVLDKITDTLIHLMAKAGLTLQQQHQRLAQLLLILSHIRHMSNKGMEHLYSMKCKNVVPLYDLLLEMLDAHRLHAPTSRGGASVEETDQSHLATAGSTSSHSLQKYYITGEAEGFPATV

Row | Compound | AC50 | outcome
1 | Cc1ccc(O)c(-n2nc3ccccc3n2)c1 | 38.2 µM (active) | –
2 | O=C(c1ccccc1)c1ccc(O)cc1O | 40.3 µM (active) | –
3 | CCOC(OCC)OCC | – | inactive
4 | CC(C)(C)c1cc(Cc2cc(C(C)(C)C)c(O)c(C(C)(C)C)c2)cc(C(C)(C)C)c1O | – | inactive
5 | CC(=O)CCC(C)C | – | inactive
6 | CC(C)OC=O | – | inactive
7 | CCCCCCCC/C=C\CCCCCCCC(=O)OCC(O)CO (stereo unspecified) | – | inactive
8 | OCC1CCCO1 (stereo unspecified) | – | inactive
9 | CCCCOC(=O)C(C)O (stereo unspecified) | – | inactive
10 | N#Cc1ccccc1O | – | inactive
11 | O=C1C=CC(=O)N1c1ccccc1 | – | inactive
